According to ChEMBL document CHEMBL3433997, “St. Jude Leishmania screening dataset” (2016):

Legend:
Format in all cases: functional
[1] = target: Solute carrier family 2, facilitated glucose transporter member 1 (Homo sapiens) (UniProt P11166); assay: ST_JUDE_LEISH: Cytotoxicity at 2uM final concentration against transgenic Leishmania Mexicana promastigotes LmGLUT1 that are glucose transport deficient and complemented with the human glucose transporter GLUT1. Activity is measured by DNA content using SYBR green in vitro
Chain of Solute carrier family 2, facilitated glucose transporter member 1 (Homo sapiens) (P11166 whole entry): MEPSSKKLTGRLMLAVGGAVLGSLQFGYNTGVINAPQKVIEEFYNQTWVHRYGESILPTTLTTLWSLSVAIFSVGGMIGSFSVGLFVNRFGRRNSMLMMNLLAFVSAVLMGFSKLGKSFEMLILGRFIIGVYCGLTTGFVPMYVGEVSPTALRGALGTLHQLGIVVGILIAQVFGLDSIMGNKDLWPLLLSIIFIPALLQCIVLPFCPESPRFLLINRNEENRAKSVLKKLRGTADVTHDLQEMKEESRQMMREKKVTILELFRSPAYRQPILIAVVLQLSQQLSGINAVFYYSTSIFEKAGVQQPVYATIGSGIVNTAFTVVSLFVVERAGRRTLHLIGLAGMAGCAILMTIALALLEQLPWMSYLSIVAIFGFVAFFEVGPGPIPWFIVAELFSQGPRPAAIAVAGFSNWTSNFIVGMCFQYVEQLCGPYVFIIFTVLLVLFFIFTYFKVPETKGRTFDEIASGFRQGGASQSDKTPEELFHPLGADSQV

[2] = target: Hexose transporter 1 (Plasmodium falciparum) (UniProt O97467); assay: ST_JUDE_LEISH: Cytotoxicity at 2uM final concentration against transgenic Leishmania Mexicana promastigotes LmPfHT that are glucose transport deficient and complemented with the Plasmodium falciparum hexose transporter. Activity is measured by DNA content using SYBR green in vitro
[3] = target: Glucose transporter (Leishmania mexicana) (UniProt O61059); assay: ST_JUDE_LEISH: Cytotoxicity at 2uM final concentration against transgenic Leishmania Mexicana promastigotes LmGT2 that are glucose transport deficient and complemented with the L. Mexicana glucose transporter 2. Activity is measured by DNA content using SYBR green in vitro

| SMILES | inhibition [1] | inhibition [2] | inhibition [3] |
| --- | --- | --- | --- |
| Nc1oc2c(CN3CCCCCC3)c(O)ccc2c(=O)c1-c1nc2ccccc2s1 | -1.92% | 6.76% | 2.85% |
| N#Cc1cc([N+](=O)[O-])ccc1-n1nc(C(N)=O)n(Cc2cccc(F)c2)c1=S | 11.3% | 8.94% | 5.66% |
| CC(C)(C)C(=O)Nc1ccc(N2CCN(C(c3ccccc3)c3ccccc3)CC2)c(Cl)c1 | 8.85% | 7.04% | 4.93% |
| COc1ccc(C2(CNCC(O)c3cccc([N+](=O)[O-])c3)CCCC2)cc1OC (centres undefined) | 2.7% | 4.72% | 3.66% |
| COc1ccc2c(=NN=Cc3cccc(Cl)c3)cc(C)[nH]c2c1 | 2.13% | 0.71% | -0.53% |
| NS(=O)(=O)c1cccc(-c2ccc3ncc(N4CCOCC4)nc3c2)c1 | 1.24% | 2.84% | -0.09% |
| COc1cc2c(c(OC)c1[N+](=O)[O-])C=CC1(O2)N(C)c2ccc([N+](=O)[O-])cc2C1(C)C (centres undefined) | 4.19% | 0.99% | 1.36% |
| CCCSc1nc2c(c(=O)n1CCc1ccccc1)C1(CCCC1)Cc1ccccc1-2 | -1.58% | 1.38% | 0.24% |
| Cc1cc2nc(-c3ccc(/C=C/C(=O)NC4CCN(Cc5ccccc5)CC4)cc3)[nH]c2cc1C | 0.58% | -0.75% | -2.3% |
| CS(=O)(=O)Nc1cccc(-c2cnc3[nH]cc(-c4ccc(CN)cc4)c3c2)c1 | 4.62% | 4.04% | 3.33% |
| CCOCCCNc1nc2cc(OC)c(OC)cc2c2nc(-c3ccccc3)nn12 | 1.59% | 2.14% | -2.64% |
| N#Cc1cccc(NC(=O)Nc2cccc(-c3ccc(-c4nc5cc(C(F)(F)F)ccc5[nH]4)cc3)c2)c1 | 2.29% | 2.13% | -7.53% |
| COc1ccc(NC(=O)NC2CCN(CCCOc3ccnc4cc(Cl)ccc34)C2)cc1OC (centres undefined) | -0.88% | -0.13% | -0.69% |
| CN1CCN(c2ccnc3ccc(NC(=O)Nc4ccc(-c5ccncc5)c(C#N)c4)cc23)CC1 | -0.68% | -2.42% | -2.77% |
| CN(C)CCn1cc(C(=O)c2cc(Cl)ccc2O)cc1-c1nc2ccccc2c(=O)[nH]1 | 0.7% | -0.71% | -2.96% |
| O=C(Nc1cccc(-c2nn3ccccc3c2-c2ccnc(Nc3ccccc3)n2)c1)c1c(F)cccc1F | 0.96% | 5.19% | 1.51% |
| COc1ccc(CNCc2cccc(-c3cccc(-c4nc5cc(F)ccc5[nH]4)c3)c2)cc1 | 2.28% | 0.55% | -0.04% |
| CC(C)CC(=O)N1CCNC[C@@H]1C(=O)NC1CC1 | 1.66% | 1.41% | -0.37% |
